Experiment [1] concerns the target Cell division control protein 42 homolog (Homo sapiens) (UniProt P60953). Kind of experiment: activated mutant Cdc42 GTP-binding inhibitors, dose response, biochemical, multiplex bead flow cytometry, Bodipy-FL-GTP (AID 1333).
Experiment [2] shares this target. Briefly: wildtype Cdc42 GTP-binding inhibitors, dose response, biochemical, multiplex bead flow cytometry, Bodipy-FL-GTP (AID 1334;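 active = fitted half-maximal concentration within the tested range, moderate curve steepness, significant signal drop, and little compound fluorescence or bead-linkage interference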). To be noted: bead-based flow cytometry, Bodipy-FL-GTP binding to GST-Cdc42; at 100 µM (top of the series) unless noted. (In general: Flow cytometry measures light scatter and fluorescence of single cells or particles in a stream.)
The target of experiment [3] is GTPase HRas (Homo sapiens) (UniProt P01112). Kind of experiment: inhibitors of GTP binding to wildtype Ras, dose response, biochemical, multiplex bead flow cytometry (AID 1335;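 active = fitted half-maximal concentration within 10 nM to 100 µM, steepness 0.5 to 2, significant signal drop, low assay interference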). The following applies: bead-based flow cytometry, Bodipy-GTP binding to GST-Ras; at 100 µM (top of the series) unless noted.
Chain of GTPase HRas (Homo sapiens) (P01112 whole entry, looked up): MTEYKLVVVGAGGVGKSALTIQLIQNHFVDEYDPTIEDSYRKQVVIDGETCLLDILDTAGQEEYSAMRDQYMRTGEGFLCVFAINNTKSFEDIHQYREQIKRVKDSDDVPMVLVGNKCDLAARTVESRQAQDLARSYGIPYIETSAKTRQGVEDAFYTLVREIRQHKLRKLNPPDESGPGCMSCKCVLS
In experiment [4] the test system is Ras-related protein Rab-7a (dog), GTP binding. Kind of experiment: Rab7 GTP binding inhibitors, potency, dose response, biochemical, wildtype, multiplex bead flow cytometry (AID 1336; call rule not given here).
The target of experiment [5] is Ras-related C3 botulinum toxin substrate 1 (Homo sapiens) (UniProt P63000). Briefly: wildtype Rac1 GTP binding inhibitors, dose response, biochemical, multiplex bead flow cytometry (AID 1340;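 active = dose curve with midpoint inside tested range, moderate steepness, plateau gap beyond fit error, low compound glow and bead-link interference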). To be noted: GST-Rac1 beads, Bodipy-FL-GTP binding; at 100 µM (top of the series) unless noted.
The target of experiment [6] is GTPase HRas (Homo sapiens) (UniProt P01112). Kind of experiment: activated Ras mutant GTP binding inhibitors, dose response, biochemical, multiplex bead flow cytometry (AID 1341;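 active = dose-response curve with midpoint inside the tested range, moderate steepness, significant amplitude and little compound fluorescence or bead-attachment interference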;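 note: GST-tagged constitutively activated Ras mutant immobilized on beads and multiplexed with other GTPases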).

The values that follow come from PubChem BioAssay.

For part of these data: Results with a measured potency or affinity are listed apart. Active and inactive are the calls of the source.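 Rule for the calls, unless noted: active = fitted half-maximal concentration within the tested dose range, moderate curve steepness, a statistically real signal drop, and little compound fluorescence or tag-binding interference; inactive = the rest.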

Chain of Cell division control protein 42 homolog (Homo sapiens) (P60953 whole entry, looked up): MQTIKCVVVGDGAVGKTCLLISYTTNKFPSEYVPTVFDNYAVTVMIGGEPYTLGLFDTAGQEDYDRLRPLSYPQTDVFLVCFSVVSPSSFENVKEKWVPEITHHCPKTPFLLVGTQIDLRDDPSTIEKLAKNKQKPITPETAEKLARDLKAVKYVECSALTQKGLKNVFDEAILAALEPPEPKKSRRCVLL

Regarding `O=C(COC(=O)c1ccc2c(c1[N+](=O)[O-])C(=O)c1ccccc1C2=O)NC1CC1`, the call in experiment [1], in experiment [4] and in experiment [6] was inactive. In addition, the fluorescence, percent of control (lower = inhibition) in experiment [2] was found to be 29.3%. The same compound returned a GTP binding, percent of control in experiment [3] of 72.9%. Besides, in experiment [5], the GTP binding signal, raw median fluorescence (lower = inhibition) (MCF (arbitrary fluorescence units)) is 178.
As for `Cc1ccccc1OCCn1cc(C(=O)O)c2c(C)cccc21`, the result in experiment [1], in experiment [4] and in experiment [6] was inactive. Further, the fluorescence, percent of control (lower = inhibition) in experiment [2] stood at 53%. Also, the GTP binding, percent of control in experiment [3] turned out to be 176%. The same compound displayed a GTP binding signal, raw median fluorescence (lower = inhibition) (MCF (arbitrary fluorescence units)) in experiment [5] of 55.6.
Consider `CCc1ccc(Sc2cc(C(=O)O)c3ccccc3n2)cc1`, for which the compound was classed as inactive in experiment [1], in experiment [4] and in experiment [6]. In experiment [2], the fluorescence, percent of control (lower = inhibition) was determined as 57.8%. The same compound yielded a GTP binding, percent of control in experiment [3] of 86%. Further, the GTP binding signal, raw median fluorescence (lower = inhibition) (MCF (arbitrary fluorescence units)) in experiment [5] worked out at 31.
`COc1cc(N2CCCC2)c(OC)cc1/C=C(/C#N)c1cccc(F)c1`: the result in experiment [1], in experiment [4] and in experiment [6] was inactive. Moreover, the fluorescence, percent of control (lower = inhibition) in experiment [2] came out at 137%. In experiment [3], this compound gave a GTP binding, percent of control of 214%. In addition, the GTP binding signal, raw median fluorescence (lower = inhibition) (MCF (arbitrary fluorescence units)) in experiment [5] is 210.
As for `O=C(Cn1cnc2c(nnn2Cc2ccccc2F)c1=O)NCC1CCCO1` (centres undefined), the result in experiment [1], in experiment [4] and in experiment [6] was inactive. For the same compound, the fluorescence, percent of control (lower = inhibition) in experiment [2] turned out to be 51.6%. Moreover, in experiment [3], the GTP binding, percent of control amounted to 63.1%. This compound also displayed a GTP binding signal, raw median fluorescence (lower = inhibition) (MCF (arbitrary fluorescence units)) in experiment [5] of 208.
As to `Fc1cccc(Nc2ncnc3[nH]ncc23)c1`, the compound was called inactive in experiment [1], in experiment [4] and in experiment [6]. Also, the fluorescence, percent of control (lower = inhibition) in experiment [2] came to 30.9%. This compound also had a GTP binding, percent of control in experiment [3] of 72.3%. The GTP binding signal, raw median fluorescence (lower = inhibition) (MCF (arbitrary fluorescence units)) in experiment [5] was 177.
For the compound `COc1ccccc1-n1cc([C@@H]2C[C@H]3CN(c4ccccc4)C(=O)[C@]34CCCN24)cn1`, the call in experiment [1], in experiment [4] and in experiment [6] was inactive. In addition, the fluorescence, percent of control (lower = inhibition) in experiment [2] came to 71.8%. The compound further yielded a GTP binding, percent of control in experiment [3] of 119%. Also, the GTP binding signal, raw median fluorescence (lower = inhibition) (MCF (arbitrary fluorescence units)) in experiment [5] amounted to 293.
As for `O=[N+]([O-])c1cc(Br)c(O)c(C=Nc2ccc(N3CCOCC3)cc2)c1`, the outcome in experiment [1], in experiment [4] and in experiment [6] was inactive. In experiment [2], the fluorescence, percent of control (lower = inhibition) turned out to be 30.7%. In experiment [3], the GTP binding, percent of control is 79.8%. Besides, the GTP binding signal, raw median fluorescence (lower = inhibition) (MCF (arbitrary fluorescence units)) in experiment [5] was 218.
On to `CC(=O)Nc1ccc(N=Cc2c(O)c(C(=O)Nc3ccccc3)cc3ccccc23)cc1`, for which the compound was classed as inactive in experiment [1], in experiment [4] and in experiment [6]. Also, the fluorescence, percent of control (lower = inhibition) in experiment [2] worked out at 85.4%. This compound gave a GTP binding, percent of control in experiment [3] of 123%. In experiment [5], the GTP binding signal, raw median fluorescence (lower = inhibition) (MCF (arbitrary fluorescence units)) was 341.
For the compound `CCNC(=O)c1cc2c(=O)n3cccc(C)c3nc2n(CCc2ccccc2)c1=N`, the compound was called inactive in experiment [1], in experiment [4] and in experiment [6]. Also, the fluorescence, percent of control (lower = inhibition) in experiment [2] was determined as 74%. The same compound displayed a GTP binding, percent of control in experiment [3] of 113%. In addition, the GTP binding signal, raw median fluorescence (lower = inhibition) (MCF (arbitrary fluorescence units)) in experiment [5] was 126.
As to `O=C(CSc1n[nH]c(=O)[nH]c1=O)N/N=C/c1ccccc1`, the result in experiment [1], in experiment [4] and in experiment [6] was inactive. Further, in experiment [2], the fluorescence, percent of control (lower = inhibition) was determined as 49.5%. In experiment [3], this compound gave a GTP binding, percent of control of 61.4%. In experiment [5], this compound registered a GTP binding signal, raw median fluorescence (lower = inhibition) (MCF (arbitrary fluorescence units)) of 197.
In the case of `Oc1ccc(/C=N/NC(=S)N/N=C/c2ccc(O)cc2)cc1`, the outcome in experiment [1], in experiment [4] and in experiment [6] was inactive. The fluorescence, percent of control (lower = inhibition) in experiment [2] came out at 45%. In experiment [3], this compound showed a GTP binding, percent of control of 88.4%. In experiment [5], this compound gave a GTP binding signal, raw median fluorescence (lower = inhibition) (MCF (arbitrary fluorescence units)) of 177.
On to `CN(/N=C/c1ccco1)C1=NS(=O)(=O)c2ccccc21`, for which the compound was called inactive in experiment [1], in experiment [4] and in experiment [6]. Also, the fluorescence, percent of control (lower = inhibition) in experiment [2] is 32%. This compound also returned a GTP binding, percent of control in experiment [3] of 74.9%. The compound further had a GTP binding signal, raw median fluorescence (lower = inhibition) (MCF (arbitrary fluorescence units)) in experiment [5] of 206.
For `COc1ccc(-c2cc(C(F)(F)F)n3nc(C(=O)O)cc3n2)cc1OC`, the call in experiment [1], in experiment [4] and in experiment [6] was inactive. For the same compound, in experiment [2], the fluorescence, percent of control (lower = inhibition) turned out to be 30.7%. Also, the GTP binding, percent of control in experiment [3] was 67.7%. The GTP binding signal, raw median fluorescence (lower = inhibition) (MCF (arbitrary fluorescence units)) in experiment [5] worked out at 140.
